From PubChem BioAssay (NCI) come the findings set out here.

Experiment in all cases: NCI-60 one-dose screen, 48 h (100 = growth as untreated, 0 = no growth, -100 = all killed)
Common to all, as to settings: 10 µM unless noted

The test system of experiment [1] is SR leukemia.
Experiment [2] deals with RPMI-8226 leukemia.
For experiment [3], the system named is OVCAR-8 ovarian.
For experiment [4], the system named is OVCAR-5 ovarian.
Experiment [5] relates to OVCAR-4 ovarian.
Experiment [6] deals with SK-OV-3 ovarian.
Experiment [7] concerns IGROV1 ovarian.
Experiment [8] deals with OVCAR-3 ovarian.
Experiment [9] has as its system HS 578T breast.
For experiment [10], the system named is NCI/ADR-RES ovarian.
Experiment [11] concerns T-47D breast.
Experiment [12] has as its system BT-549 breast.
The test system of experiment [13] is MDA-MB-435 melanoma.
For experiment [14], the system named is SW-620 colon.
In experiment [15] the test system is MCF7 breast.
The subject of experiment [16] is HCT-116 colon.
The test system of experiment [17] is HCC-2998 colon.
For experiment [18], the system named is KM12 colon.

Compounds without any hit were thinned out: in the full panel of roughly 83,000, 20% have a hit.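 Values shown are percent growth following 48 h exposure of cells in 96-well plates to a single concentration of compound; below 10 was considered active.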 A number with no mark means an inactive call. The source made the active and inactive calls.

On to `N#Cc1c(N)nc2c(nnn2-c2cccc(Br)c2)c1N`, for which the growth in [1] is 83.8%; in experiment [2], 86.8%; in [3], 93.8%; in experiment [4], 108%; in experiment [5], 107%; in [6], 101%. Also, the growth in experiment [7] is 93.5%; in [8], 106%; in [9], 68.8%; in experiment [10], 103%; in [11], 67.1%; in [12], 97.1%. The growth is 108% in experiment [13]; 96.9% in [14]; 71.4% in experiment [15]; 91.3% in experiment [16]; 106% in [17]; 97% in experiment [18].

On to `N[C@@H]1CCC[C@H]1NCCCCN1C(=O)c2cccc3cccc(c23)C1=O`, for which the growth in experiment [1] is 18.1%; in experiment [2], 77.7%; in experiment [3], 45%; in experiment [4], 80.9%; in experiment [5], 47.2%; in [6], 96.9%. Moreover, the growth in experiment [7] is 59.9%; in experiment [8] it was 69.9%; in [9], 71.8%; in experiment [10] it was 82.4%; in experiment [11] it was 86.3%; in experiment [12], 78.9%. Moreover, the growth was 83.3% in experiment [13]; 38% in experiment [14]; 70% in experiment [15]; 50.3% in [16]; 60.1% in [17]; 63.5% in [18].

For the molecule `COc1cc2c(cc1OC)-c1ccc3cc4c(cc3c1N(CCCN(C)C)C2)OCO4`, the growth is 15.3% in [1]; 17.1% in experiment [2]; 27.5% in experiment [3]; 60% in experiment [4]; 52.4% in experiment [5]; 55.3% in [6]. The growth in experiment [7] is 21.7%; in experiment [8], 48%; in experiment [9], 45.5%; in experiment [10] it was 65.4%; in [11], 54.6%; in experiment [12] it was 41.2%. Also, the growth in [13] was 44%; in experiment [14], 25.2%; in experiment [15], 26%; in experiment [16], 9.53% (active); in experiment [17] it was 64.6%; in experiment [18], 38.4%.

Turning to `COc1ccc(-c2cc(-c3cc(OC)ccc3OC)[nH]c(=O)c2C#N)cc1`, the growth in experiment [1] is 14.2%; in [2], 88.6%; in experiment [3], 56.6%; in experiment [4], 116%; in [5], 68.9%; in experiment [6], 71.6%. Besides, the growth in [7] was 53.3%; in [8] it was 21.3%; in experiment [9], 43.5%; in experiment [10], 34.2%; in experiment [11], 63.8%; in [12], 48.7%. For the same molecule, the growth in experiment [13] is 1.49% (active); in experiment [14] it was 26.7%; in [15], 59.5%; in experiment [16] it was 29.9%; in experiment [17] it was 75.9%; in experiment [18], 51.4%.

In the case of `Cc1nn(-c2ccccc2)c2c1C(c1ccc([N+](=O)[O-])cc1)C(C#N)=C(N)O2` (configuration not stated), the growth in experiment [1] is 91.5%; in experiment [2], 74.1%; in experiment [3] it was 90.9%; in [4], 106%; in [5], 100%; in experiment [6], 107%. The growth was 82.9% in [7]; 122% in experiment [8]; 103% in [9]; 104% in experiment [10]; 98.4% in experiment [11]; 123% in [12]. Besides, the growth in [13] was 121%; in [14], 119%; in [15] it was 96.7%; in [16], 95.8%; in experiment [17] it was 105%; in experiment [18] it was 109%.

As to `CN1CCN(c2ccc(Nc3ncc(Cl)c(NC[C@@H]4CCCO4)n3)cc2)CC1`, the growth in [1] was -0.801% (active); in experiment [2], 29.5%; in experiment [3], 27.5%; in [4], 18.1%; in experiment [5], 29.7%; in experiment [6], 28.6%. Also, the growth was 23.4% in experiment [7]; 42.8% in experiment [8]; 6.95% (active) in experiment [9]; 31.3% in [10]; 62.2% in experiment [11]; 33.3% in experiment [12]. In addition, the growth in [13] is 44%; in [14] it was 7.44% (active); in [15], 9.61% (active); in experiment [16] it was 4.74% (active); in [17] it was 60.7%; in experiment [18], 9.71% (active).

As to `NC(N)=N/N=C/CO`, the growth in experiment [1] is 92%; in [2] it was 103%; in [3], 103%; in experiment [4], 104%; in experiment [5], 96%; in experiment [6] it was 102%. The growth in experiment [7] was 108%; in [8] it was 107%; in experiment [9], 112%; in experiment [10] it was 95.5%; in experiment [11], 108%; in experiment [12], 96.7%. In addition, the growth in experiment [13] is 106%; in experiment [14], 106%; in experiment [15], 98.3%; in experiment [16], 94.1%; in experiment [17] it was 119%; in [18], 102%.

For the molecule `C=C1C(=O)O[C@H]2[C@H]1CC/C(C(=O)NCCCCCCCCNC(=O)/C1=C/CC[C@@]3(C)O[C@H]3[C@H]3OC(=O)C(=C)[C@@H]3CC1)=C\CC[C@@]1(C)O[C@@H]21`, the growth in [1] was 20.2%; in experiment [2], 33.6%; in experiment [3], 93.4%; in [4], 97.1%; in experiment [5], 73.1%; in experiment [6] it was 93.5%. Also, the growth in experiment [7] was 63.3%; in experiment [8], 33.1%; in experiment [9], 90.5%; in experiment [10], 103%; in experiment [11], 28.4%; in [12], 51%. Moreover, the growth is 86.8% in experiment [13]; 14.2% in experiment [14]; 37.9% in [15]; 29.7% in experiment [16]; 97.2% in experiment [17]; 93.1% in experiment [18].

As for `COc1cc(-c2cccc([N+](=O)[O-])c2)c(-c2nc(-c3ccccc3)c(-c3ccccc3)n2C2CC2)cc1OC`, the growth in experiment [1] was 57.2%; in experiment [2], 10.8%; in experiment [3] it was 62.8%; in experiment [4], 87.3%; in experiment [5] it was 62.2%; in experiment [6], 80%. In addition, the growth was 78.5% in experiment [7]; 66.5% in [8]; 83.4% in experiment [9]; 62% in experiment [10]; 23.9% in experiment [11]; 47.2% in experiment [12]. The growth is 67.4% in experiment [13]; 76.3% in experiment [14]; 34.8% in experiment [15]; 26.8% in experiment [16]; 81.2% in experiment [17]; 67.3% in experiment [18].
